The record followed here is paper PMC5700166.

Assay in all cases: protein-binding microarray (PBM); PBM: ~300 nM protein, 6 mM HEPES pH 7.8, 80 mM KCl, 0.5 mM EDTA, 0.5 mM EGTA, 6% glycerol, 35 ng/ul poly-dIdC, 1% milk, 1 h, room temperature; Ap Aiptasia and Nv Nematostella (sea anemones) / Co Capsaspora / Aq Amphimedon (sponge) / Dm Drosophila / Hu human; RHD is the Rel homology domain; high values mean tight binding
Conditions in all cases: dsDNA, one strand shown

In one experiment the target is T1, GST-Ap-NF-kB RHD (Exaiptasia pallida (Aiptasia), UniProt A0A913YAJ5 2-422).
T1 sequence: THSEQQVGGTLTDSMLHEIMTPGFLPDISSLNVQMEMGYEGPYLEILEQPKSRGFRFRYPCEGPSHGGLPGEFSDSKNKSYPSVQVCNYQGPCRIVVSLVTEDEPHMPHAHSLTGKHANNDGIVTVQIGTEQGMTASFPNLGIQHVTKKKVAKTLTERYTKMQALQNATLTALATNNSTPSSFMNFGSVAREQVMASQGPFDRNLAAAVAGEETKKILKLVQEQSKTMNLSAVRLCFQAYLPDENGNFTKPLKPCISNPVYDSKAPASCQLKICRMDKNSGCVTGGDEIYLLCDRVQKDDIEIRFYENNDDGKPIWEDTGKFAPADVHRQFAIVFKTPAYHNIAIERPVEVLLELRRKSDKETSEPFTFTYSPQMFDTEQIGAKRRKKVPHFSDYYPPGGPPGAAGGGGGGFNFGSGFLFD

Experiment [1] deals with T2, GST-Nv-NF-kB (Cys allele) (Nematostella vectensis, UniProt E5G601 2-411).
T2 sequence: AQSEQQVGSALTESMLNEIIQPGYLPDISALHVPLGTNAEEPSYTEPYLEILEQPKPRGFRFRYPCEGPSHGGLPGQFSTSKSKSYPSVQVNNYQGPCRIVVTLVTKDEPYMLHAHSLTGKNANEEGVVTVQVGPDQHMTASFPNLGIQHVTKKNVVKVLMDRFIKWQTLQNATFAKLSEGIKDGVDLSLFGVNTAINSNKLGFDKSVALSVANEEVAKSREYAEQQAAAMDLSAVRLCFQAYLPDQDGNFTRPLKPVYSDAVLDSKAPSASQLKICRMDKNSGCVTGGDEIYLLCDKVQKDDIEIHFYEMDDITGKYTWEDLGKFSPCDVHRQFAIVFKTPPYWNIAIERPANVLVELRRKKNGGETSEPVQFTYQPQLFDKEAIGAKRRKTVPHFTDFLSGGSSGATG

For experiment [2], the target named is T3, GST-Nv-NF-kB (Ser allele) (Nematostella vectensis, UniProt A7UNT2 2-411).
T3 sequence: T2 sequence with Q21R, C66S, S207N, E215Q, V217A, E225K, A268E, D399E

Another experiment deals with T4, GST-Co-NF-kB (Capsaspora owczarzaki, UniProt F1ARL5 200-546).
T4 sequence: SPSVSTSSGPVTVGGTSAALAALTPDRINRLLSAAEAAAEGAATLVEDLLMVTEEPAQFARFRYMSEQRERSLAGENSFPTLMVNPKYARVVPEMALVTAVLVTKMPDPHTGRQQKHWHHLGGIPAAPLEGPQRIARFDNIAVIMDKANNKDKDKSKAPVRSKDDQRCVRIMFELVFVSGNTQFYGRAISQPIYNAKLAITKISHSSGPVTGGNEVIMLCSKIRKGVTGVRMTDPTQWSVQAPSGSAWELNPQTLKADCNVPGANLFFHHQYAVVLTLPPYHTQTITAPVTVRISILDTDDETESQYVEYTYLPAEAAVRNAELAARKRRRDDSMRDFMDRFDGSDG

The next experiment concerns the target T5, GST-Dm-Relish (Drosophila melanogaster, UniProt Q94527 99-473).
T5 sequence: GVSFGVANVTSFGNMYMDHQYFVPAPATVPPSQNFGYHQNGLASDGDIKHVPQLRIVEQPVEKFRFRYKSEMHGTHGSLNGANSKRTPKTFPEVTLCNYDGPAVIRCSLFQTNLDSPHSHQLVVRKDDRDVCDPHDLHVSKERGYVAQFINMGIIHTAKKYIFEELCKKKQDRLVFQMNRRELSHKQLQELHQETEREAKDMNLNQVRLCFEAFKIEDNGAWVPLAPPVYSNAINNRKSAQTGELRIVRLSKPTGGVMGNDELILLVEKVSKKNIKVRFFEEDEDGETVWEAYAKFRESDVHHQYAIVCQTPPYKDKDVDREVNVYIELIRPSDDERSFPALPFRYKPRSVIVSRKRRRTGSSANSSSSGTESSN

The target in another experiment is T6, GST-Aq-NF-kB (Amphimedon queenslandica, UniProt A9Y5G7 2-389).
T6 sequence: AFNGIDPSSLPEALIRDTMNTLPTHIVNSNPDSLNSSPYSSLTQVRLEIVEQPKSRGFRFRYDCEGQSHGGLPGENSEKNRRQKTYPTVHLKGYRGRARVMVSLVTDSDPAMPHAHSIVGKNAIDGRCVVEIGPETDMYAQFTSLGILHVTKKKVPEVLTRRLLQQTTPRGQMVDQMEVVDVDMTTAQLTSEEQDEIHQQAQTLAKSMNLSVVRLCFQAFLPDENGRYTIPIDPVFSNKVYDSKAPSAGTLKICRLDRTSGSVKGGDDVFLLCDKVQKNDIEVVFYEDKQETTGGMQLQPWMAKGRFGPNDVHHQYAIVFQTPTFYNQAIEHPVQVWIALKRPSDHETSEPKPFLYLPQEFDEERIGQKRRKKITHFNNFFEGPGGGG

The next experiment addresses GST-Hu-p50 (Homo sapiens, UniProt P19838 7-356).

Substitutions are numbered along the chain they refer to.

Sequence of GST-Hu-p50 (P19838 7-356): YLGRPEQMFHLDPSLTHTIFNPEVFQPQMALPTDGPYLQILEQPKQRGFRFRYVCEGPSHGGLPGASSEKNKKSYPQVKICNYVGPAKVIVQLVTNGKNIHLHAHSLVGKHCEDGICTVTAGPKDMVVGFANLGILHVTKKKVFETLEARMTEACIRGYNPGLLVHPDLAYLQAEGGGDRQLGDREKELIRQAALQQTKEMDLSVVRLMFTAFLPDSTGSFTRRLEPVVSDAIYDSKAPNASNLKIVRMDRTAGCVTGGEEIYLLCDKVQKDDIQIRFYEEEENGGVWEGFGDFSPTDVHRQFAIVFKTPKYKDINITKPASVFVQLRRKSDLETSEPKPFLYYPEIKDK

On to “CCGATTAACATCAGGGGGATACATGATGTTAATCGGGTCTTGATTCGCTTGACGCTGCTG”, for which the binding signal was 5.54 z-score with GST-Ap-NF-kB RHD; 4.96 z-score in experiment [1]; 5.54 z-score in experiment [2]; 6.27 z-score with GST-Co-NF-kB; 3.6 z-score in the experiment with GST-Dm-Relish; 4.35 z-score with GST-Aq-NF-kB. The sequence also came in with a binding signal with GST-Hu-p50 of 5.05 z-score.
Turning to “CCGATTAACATCAGGCGATCCCCTGATGTTAATCGGGTCTTGATTCGCTTGACGCTGCTG”, the binding signal in the experiment with GST-Ap-NF-kB RHD was determined as 5.05 z-score; in experiment [1] it was 4.17 z-score; in experiment [2] it was 5.07 z-score; in the experiment with GST-Co-NF-kB, 1.58 z-score; in the experiment with GST-Dm-Relish it was 6.53 z-score; with GST-Aq-NF-kB, 5.06 z-score. For the same sequence, the binding signal with GST-Hu-p50 amounted to 3.98 z-score.
As for “CCGATTAACATCAAGATTCCCCCTGATGTTAATCGGGTCTTGATTCGCTTGACGCTGCTG”, the binding signal with GST-Ap-NF-kB RHD is 8.66 z-score; in experiment [1] it was 9.42 z-score; in experiment [2] it was 10.6 z-score; with GST-Co-NF-kB it was 9.18 z-score; with GST-Dm-Relish, 7.1 z-score; with GST-Aq-NF-kB it was 7.31 z-score. The same sequence displayed a binding signal with GST-Hu-p50 of 7.32 z-score.
With “CCGATTAACATCAAAATATTCCCTGATGTTAATCGGGTCTTGATTCGCTTGACGCTGCTG”, the binding signal was 6.25 z-score in the experiment with GST-Ap-NF-kB RHD; 7.36 z-score in experiment [1]; 7.68 z-score in experiment [2]; 4.81 z-score with GST-Co-NF-kB; 4.34 z-score with GST-Dm-Relish; 6.27 z-score with GST-Aq-NF-kB. The binding signal in the experiment with GST-Hu-p50 came out at 4.33 z-score.
“CCGATTAACATCAGGATTTCCCATGATGTTAATCGGGTCTTGATTCGCTTGACGCTGCTG”: the binding signal with GST-Ap-NF-kB RHD was 3.95 z-score; in experiment [1], 5.23 z-score; in experiment [2] it was 4.48 z-score; with GST-Co-NF-kB, 3.18 z-score; in the experiment with GST-Dm-Relish it was 5.84 z-score; in the experiment with GST-Aq-NF-kB, 5.27 z-score. Further, the binding signal in the experiment with GST-Hu-p50 came out at 3.73 z-score.
As to “CCGATTAACATCAATATCCCCCATGATGTTAATCGGGTCTTGATTCGCTTGACGCTGCTG”, the binding signal with GST-Ap-NF-kB RHD is 6.62 z-score; in experiment [1] it was 4.94 z-score; in experiment [2], 5.43 z-score; with GST-Co-NF-kB, 6.5 z-score; with GST-Dm-Relish, 3.73 z-score; in the experiment with GST-Aq-NF-kB, 4.55 z-score. Besides, in the experiment with GST-Hu-p50, the binding signal is 5.2 z-score.
On to “CCGATTAACATCAAAATTACCCCTGATGTTAATCGGGTCTTGATTCGCTTGACGCTGCTG”, for which the binding signal in the experiment with GST-Ap-NF-kB RHD is 4.94 z-score; in experiment [1], 6.27 z-score; in experiment [2], 7.21 z-score; in the experiment with GST-Co-NF-kB it was 7.33 z-score; in the experiment with GST-Dm-Relish, 5.24 z-score; with GST-Aq-NF-kB it was 6.34 z-score. Also, the binding signal with GST-Hu-p50 is 5.3 z-score.
Consider “CCGATTAACATCAAGATACCCCCTGATGTTAATCGGGTCTTGATTCGCTTGACGCTGCTG”, for which the binding signal with GST-Ap-NF-kB RHD is 7.1 z-score; in experiment [1], 4.31 z-score; in experiment [2] it was 5.25 z-score; with GST-Co-NF-kB it was 4.96 z-score; with GST-Dm-Relish, 4.14 z-score; with GST-Aq-NF-kB, 4.36 z-score. Further, the binding signal in the experiment with GST-Hu-p50 was 4.66 z-score.
For “CCGATTAACATCAAGGAATCCCCTGATGTTAATCGGGTCTTGATTCGCTTGACGCTGCTG”, the binding signal was determined as 9.79 z-score in the experiment with GST-Ap-NF-kB RHD; 9.72 z-score in experiment [1]; 10.4 z-score in experiment [2]; 3.63 z-score with GST-Co-NF-kB; 10.1 z-score with GST-Dm-Relish; 7.6 z-score in the experiment with GST-Aq-NF-kB. In the experiment with GST-Hu-p50, this sequence gave a binding signal of 7.1 z-score.
Turning to “CCGATTAACATCACCCCACCCCCTGATGTTAATCGGGTCTTGATTCGCTTGACGCTGCTG”, the binding signal in the experiment with GST-Ap-NF-kB RHD was determined as 3.67 z-score; in experiment [1] it was 2.66 z-score; in experiment [2], 3.49 z-score; with GST-Co-NF-kB, 3.94 z-score; in the experiment with GST-Dm-Relish, 4.21 z-score; in the experiment with GST-Aq-NF-kB, 3.4 z-score. In addition, the binding signal with GST-Hu-p50 is 3.36 z-score.
For “CCGATTAACATCAATCCCCACATTGATGTTAATCGGGTCTTGATTCGCTTGACGCTGCTG”, the binding signal in the experiment with GST-Ap-NF-kB RHD was 3.58 z-score; in experiment [1], 4.03 z-score; in experiment [2] it was 3.93 z-score; with GST-Co-NF-kB it was 2.61 z-score; with GST-Dm-Relish, 2.63 z-score; with GST-Aq-NF-kB, 2.58 z-score. In the experiment with GST-Hu-p50, this sequence had a binding signal of 3.86 z-score.
As to “CCGATTAACATCAGGGGGACAACTGATGTTAATCGGGTCTTGATTCGCTTGACGCTGCTG”, the binding signal in the experiment with GST-Ap-NF-kB RHD stood at 5.19 z-score; in experiment [1], 5.15 z-score; in experiment [2] it was 4.83 z-score; with GST-Co-NF-kB, 6.16 z-score; with GST-Dm-Relish, 3.66 z-score; with GST-Aq-NF-kB, 4.24 z-score. The sequence further showed a binding signal with GST-Hu-p50 of 4.46 z-score.
